High-throughput results as filed in PubChem BioAssay.
Most compounds without a hit are left out; they make up all but 5.7% or so of the library.
DAX1 inh-1: DAX1 (NR0B1) inhibitors, primary screen, cell-based, HEK293, Gal4-DAX1, luciferase luminescence | 0.99% of 340,000 active | AID 504766, 2011 | HEK293 Gal4-DAX1 luciferase reporter | Nuclear receptor subfamily 0 group B member 1 (Homo sapiens), P51843 | inhibition, % at 6.75 µM;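 active = inhibition above the mean over all tested compounds plus 3 SD, cut at about 4.2% in these data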;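 also: inhibition shows as a rise in luminescence from relieved DAX1 repression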
Target sequence (P51843 207-470 limits assumed): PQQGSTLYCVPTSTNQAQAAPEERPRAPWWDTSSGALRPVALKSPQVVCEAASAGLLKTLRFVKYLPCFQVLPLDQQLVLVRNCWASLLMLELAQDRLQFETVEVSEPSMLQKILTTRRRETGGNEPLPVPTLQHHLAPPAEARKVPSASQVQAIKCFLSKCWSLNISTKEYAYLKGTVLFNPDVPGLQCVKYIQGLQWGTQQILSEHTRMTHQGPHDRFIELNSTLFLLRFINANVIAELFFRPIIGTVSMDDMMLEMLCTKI
ssDAF12 agonist: S. stercoralis DAF-12 nuclear receptor activators, primary screen, cell-based, luminescence, HEK293, GRIP1 co-expression, lit1-tk-luc | Nuclear hormone receptor DAF-12 (Strongyloides stercoralis) | AID 652126, 2013 | 1% of 370,000 active | activation, % at 6.8 µM | HEK293 ssDAF-12/GRIP1 lit1-tk-luc reporter; % of 3 µM dafachronic acid response;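 active = activation above the mean over all tested compounds plus 3 SD, cut at about 0.9% in these data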
DAX1 inh-2: DAX1 (NR0B1) inhibitors on StAR promoter, primary screen, cell-based, luminescence, SF-1 (NR5A1), full-length DAX-1. HEK293T StAR-luciferase reporter, SF-1/DAX-1 repression relief. inhibition, % at 6.8 µM. 1.1% of 370,000 active;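 active = inhibition above the mean over all tested compounds plus 3 SD, cut at about 3.6% in these data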;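 also: higher inhibition means more luminescence from relief of DAX-1 repression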
hgDAF12 agonist: H. glycines DAF-12 receptor agonists, primary screen, cell-based, luminescence, HEK293, GAL4 fusion, UAS-luciferase; AID 687014, 2013; 1.8% of 370,000 active; HEK293 GAL4-hgDAF12 UAS-luciferase reporter, agonist luminescence; normalized to butyrate control; Nuclear hormone receptor DAF-12 (Heterodera glycines), GAL4 fusion; activation, % at 6.8 µM;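 active = activation above a cutoff set at the mean of all screened compounds plus 3 SD, cut at about 10% in these data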
hcDAF-12 act: H. contortus DAF-12 nuclear receptor activators, primary screen, cell-based, luminescence, HEK293, lit1-tk-luc reporter; AID 652067, 2013; 1.4% of 370,000 active; activation, % at 6.8 µM; HEK293 hcDAF-12 lit1-tk-luc reporter; 0% DMSO, 100% Δ7-dafachronic acid;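 active = activation above the mean of all tested compounds plus 3 SD, cut at about 5.5% in these data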
AHR activator: AHR activators, primary screen, cell-based, luminescence, luciferase reporter, human; Aryl hydrocarbon receptor (Homo sapiens), P35869; AHR-responsive luciferase reporter cells; activation, % at 5 µM; 2.5% of 320,000 active; AID 2796, 2010; in the data active = activation above about 47%
A number is an active result; – = inactive; · = no result given.

SMILES	DAX1 inh-1	ssDAF12 agonist	DAX1 inh-2	hgDAF12 agonist	hcDAF-12 act	AHR activator
N#C/C(=C\c1ccc(N2CCOCC2)o1)c1ccccc1	–	–	–	–	–	–
O=C(N/N=C/c1cccs1)c1cc(-c2ccc3ccccc3c2)n[nH]1	–	–	–	11.1	–	–
CCCCNC(=S)N(C)/N=C/c1c(C)[nH]c2ccccc12	–	–	–	–	–	71
CC1=CCC(C(=O)O)C(C(=O)Nc2cccnc2)C1 (configuration not stated)	–	1.7	–	–	–	–
O=C(N/N=C/c1ccoc1)c1ccccc1	–	1.1	6.4	10.7	–	–
COc1cccc(C(=O)N(Cc2ccc3c(c2)OCO3)Cc2nc3ccccc3c(=O)[nH]2)c1	–	–	–	–	–	–
COc1cc(C(=O)N(Cc2ccc(F)cc2)C2CCS(=O)(=O)C2)cc(OC)c1OC (configuration not stated)	–	–	–	–	–	–
Cc1ccc(C(=O)Nc2scc(-c3ccccc3)c2C(=O)O)cc1	–	–	–	–	–	–
CCOc1ccc(OCCn2c(SCC(=O)O)nc3ccccc32)cc1	–	–	–	–	–	–
CC(=O)Nc1sc(N/N=C\c2ccco2)nc1-c1cccs1	–	–	–	–	–	–
COc1ccc(/C=N/c2sc3c(c2C#N)CCN(Cc2ccccc2)C3)c(O)c1	·	·	·	·	·	–
O=C(Nc1cccc2nsnc12)c1ccc(-c2ccc(Br)cc2)o1	–	–	–	–	–	49
COc1cc(C(=O)NCC(=O)N/N=C/c2ccco2)cc(OC)c1OC	–	–	–	–	–	–
CC1(CCc2ccccc2)NC(=O)N(CC(=O)O)C1=O (configuration not stated)	–	–	–	–	–	–
CC(=O)C(C)Oc1ccc2c3c(c(=O)oc2c1)CCCC3 (configuration not stated)	–	–	–	–	–	–
Cc1cc(/C=N/NC(=O)c2ccncc2)c(C)n1-c1cccc(C(F)(F)F)c1	–	–	–	–	–	–
CCc1ccc(C2=NN(C(=O)CCC(=O)O)C(c3cccs3)C2)cc1 (configuration not stated)	4.7	–	–	–	–	–
COc1cccc(NC(=O)Nc2ccc(C)c(Cl)c2)c1	–	–	–	13	–	–
Cc1ccccc1NC(=O)c1ccc(-n2cncn2)nc1	–	–	–	–	–	121.2
CSc1ccc(-c2sc(Nc3ccccc3)n[n+]2-c2ccccc2)cc1	–	·	·	·	·	65.0
Cc1ccc(C(=O)Nc2ccc(N3CCCC3)cc2)cc1	–	–	–	12.4	–	–
COc1ccc(OC)c(NC(=O)NC2CCCCCCC2)c1	–	–	–	–	–	·
O=C(NC(=S)Nc1cccnc1)c1cccs1	–	–	–	–	–	–
O=C(NCC1CCCO1)C1CCN(S(=O)(=O)c2ccccc2)CC1 (configuration not stated)	–	–	–	–	–	–
C=CCOn1c(=O)c(=O)n(OCc2ccccc2)c2ccccc21	–	–	–	–	–	–
SMILES	DAX1 inh-1	ssDAF12 agonist	DAX1 inh-2	hgDAF12 agonist	hcDAF-12 act	AHR activator
O=C(COC(=O)c1nc(Cl)ccc1Cl)Nc1ccc(Cl)cc1	–	–	–	–	–	–
CN1C(=O)C(c2cn(C)c3ccccc23)(c2cn(C)c3ccccc23)c2ccccc21	·	–	–	–	–	·
CCn1cnc2sc(C(=O)Nc3ccccc3OC)c(C)c2c1=O	–	–	–	–	–	68
CCC(c1ccc(O)c(O)c1)C(CC)c1ccc(O)c(O)c1 (configuration not stated)	–	·	·	·	·	·
Cc1ccc(NC(=O)Nc2ncccc2C)cc1	–	–	–	–	–	57
COc1ccc(Cl)cc1NC(=O)CN(C)C(=O)c1sccc1-c1ccccc1	–	–	–	–	–	55
O=C(COc1ccc(Br)cc1Br)NC(=S)Nc1cccc(CO)c1	–	–	–	–	–	–
CC(=Nc1ccccc1)C1=C(O)CC(C)(C)CC1=O	–	–	–	–	–	–
CCCCOc1ccc(C(=O)Nc2ccc(N3CCN(C(=O)C(C)C)CC3)cc2)cc1	–	–	–	–	–	–
Cc1ccc(-c2nnc3ccc(SCC(=O)N4CCCc5ccccc54)nn23)cc1	–	–	–	–	–	–
COc1ccc(-n2c(Cc3cccn3C)nnc2SCC(=O)NCc2ccc(F)cc2)cc1	–	–	–	–	–	–
Cc1ccc(NCC(=O)N/N=C/c2ccc(OC(=O)c3ccco3)cc2)cc1	–	–	–	–	–	59
CC(=O)Nc1ccc(-c2sc(Nc3cccc4ccccc34)n[n+]2-c2ccccc2)cc1	–	–	–	–	–	81.0
CC(=O)c1cccc(OCc2cc(C(=O)N3C[C@@H](C)O[C@@H](C)C3)no2)c1	–	–	4.2	–	–	–
O=C(NN=Cc1c(O)ccc2ccccc12)c1ccncc1	–	–	–	–	–	·
Oc1ccc(-c2csc(-c3cccnc3)n2)cc1O	–	–	–	13	–	–
CN1Cc2c(N3CCOCC3)nc3sc(C#N)c(N)c3c2CC1(C)C	5.4	–	–	–	–	–
Cc1cc(Br)ccc1SCC(=O)OC/C(O)=C(\C#N)c1nc2ccccc2[nH]1	–	1.1	–	–	–	–
CC(=O)c1ccc(NC(=O)CSc2nnc(Cn3c(=O)sc4ccccc43)n2C)cc1	4.8	–	–	–	–	–
CCOC(=O)/C=C/c1cc(F)ccc1O	·	–	–	–	–	·
Cn1c(SCc2ccccc2)nnc1-c1ccco1	–	–	–	13	–	–
Cc1cccn2c(=O)c(C(=O)NC3CCCCC3C)c(O)nc12 (configuration not stated)	–	–	4.0	–	–	–
Nc1nc(N2CCOCC2)nc2ccccc12	–	–	–	–	–	–
COc1ccc(/C=N/Nc2ccc([N+](=O)[O-])cc2)cc1Cn1cc([N+](=O)[O-])cn1	–	–	–	–	–	69.4
COc1ccccc1Nc1ncnc2c1cnn2-c1cccc(C)c1	–	–	–	–	–	51
